This passage reports induction results from PubChem BioAssay AID940 (Emory University Molecular Libraries Screening Center, 2007).

Several values for one entry are separate records, joined by “and”; a condition that tells them apart may be missing. Equal values may be shown once. The campaign covered roughly 260,000 compounds. About 2,200 (0.85%) were called active.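 The calls were made as follows: active = compounds whose cAMP rise, as percent of the full-agonist control response, exceeds 60; inactive = the rest.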 Shown is part of a subset that was picked to be rich in actives. Some compounds were tested as several samples or in several runs, with calls that do not always agree.

Prostaglandin E2 receptor EP2 subtype (Homo sapiens), sequence (P43116 whole entry, looked up): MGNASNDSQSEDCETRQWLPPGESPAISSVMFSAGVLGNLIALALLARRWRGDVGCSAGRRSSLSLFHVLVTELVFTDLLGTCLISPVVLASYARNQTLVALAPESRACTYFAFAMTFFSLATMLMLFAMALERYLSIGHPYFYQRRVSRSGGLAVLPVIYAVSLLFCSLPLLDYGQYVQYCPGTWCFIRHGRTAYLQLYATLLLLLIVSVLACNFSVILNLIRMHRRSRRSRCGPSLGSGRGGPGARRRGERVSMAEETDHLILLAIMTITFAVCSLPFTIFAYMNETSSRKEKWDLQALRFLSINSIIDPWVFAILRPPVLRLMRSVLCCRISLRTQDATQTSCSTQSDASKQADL

The experiment concerns the target Prostaglandin E2 receptor EP2 subtype (Homo sapiens) (UniProt P43116). The experiment in a line: modulation of human EP2 prostaglandin signaling – cell-based, HTRF cAMP, PGE2 stimulation, primary screen (AID 940).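 Also: rat C6 glioma line stably carrying human EP2 under a CMV promoter; the protocol text gives 20 µM as final concentration; 100% = response of wells given 1 µM PGE2.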 The conditions noted are these: EP2-expressing cells, cAMP HTRF FRET, PGE2 co-stimulation; at 25 µM; stronger effect = higher value. For orientation: TR-FRET usually uses a lanthanide donor and a delayed reading to cut background.
Turning to `COc1ccc(C2CC(c3cccs3)=NN2C(=O)CSc2nnc(N)s2)cc1OC` (stereo not drawn), the induction was -1.37% (inactive). Then `C#CCN(N(C)c1ncc(C(F)(F)F)cc1Cl)S(=O)(=O)c1ccc2ccccc2c1`, with 61.4% (active). Then `Cc1ccccc1CN1CCC(N2CCCCC2)CC1`, with -20.6% (inactive); and `O=C(COC(=O)c1ccccn1)Nc1cccc2ccccc12`, with -6.19% (inactive).

Take `COC(=O)[C@H]1CCc2ccccc2N1C(=O)C1CCC1`: the induction is -15.3% (inactive). Then `CCCc1nn(CC(=O)NC2CC2)c(=O)c2cc3ccsc3n12`, with -12% (inactive); and `CCC(C)c1ccc(O)c(/C=N/O)c1` (stereo not drawn), with 4.26% (inactive). As for `CCn1cc(S(=O)(=O)N2CCC(CCc3ccc(C(=O)O)cc3)CC2)c(C)n1`, the figure is -33.1% (inactive). For the compound `COc1cc(C#N)ccc1OCc1nc(-c2ccccc2)no1`, the induction was -64.5% (inactive).

On to `COc1ccc(CNC(=O)CCSc2nc(-c3ccco3)cc(C(F)(F)F)n2)cc1OC`, for which the induction was -21.3% (inactive). Then `COc1ccc(C2CC(c3cccs3)=NN2c2ccccc2)cc1` (stereo not drawn), with 21.6% (inactive). Then `CCC(C)(C)n1nnnc1CN(Cc1ccc(F)cc1)Cc1cc2cc(C)cc(C)c2[nH]c1=O`, with 29.1% (inactive); and `Cn1c(COc2cccc3ccccc23)nnc1SCC(=O)Nc1ccccc1Cl`, with 5.15% (inactive); and `COc1ccc(-c2nc(SCC(=O)O)n[nH]2)cc1`, with -21.9% (inactive).

`CC1(C)Cc2nc3sc4c(SCC(=O)NC(c5ccccc5)c5ccccc5)ncnc4c3cc2CO1`: the induction is 70.1% (active). For the compound `Cc1cccc2cc(CN(Cc3cccs3)C(c3nnnn3C3CCCC3)C(C)C)c(=O)[nH]c12` (stereo not drawn), the induction is 63.3% (active) and 74.3% (active). As for `COc1cc(-c2nnc(SCC(=O)N3CCC(C)CC3)o2)cc(OC)c1OC`, the figure is -36.6% (inactive); as for `CCC(c1nnnn1C(C)(C)C)N(Cc1ccccc1)Cc1cc2ccc(C)cc2[nH]c1=O` (stereo not drawn), 12.1% (inactive). As for `Cc1noc(C)c1CSCC(=O)Nc1nc2ccc(Oc3ccccc3)cc2s1`, the induction was -9.73% (inactive).

For the compound `COCCNc1nnc(-c2ccccn2)s1`, the induction is -12.4% (inactive).

In the case of `CC1(C)CC2CC(C)(CN2C(=O)c2ccc(Cl)cc2)C1` (stereo not drawn), the induction is -5% (inactive).

With `c1ccc(C(c2ccccc2)N2CCN(Cc3nnnn3C3CCCCC3)CC2)cc1`, the induction was 56.5% (inactive). As for `O=C(NCCc1ccco1)c1nn(Cc2ccccc2)c(=O)c2ccccc12`, the figure is 44.9% (inactive). Then `O=c1cc(N2CCCCC2)c(-c2ccccc2)nn1Cc1cccc(F)c1`, with 90% (active). Regarding `CC(C(=O)N1CCC(n2nc(-c3ccco3)ccc2=O)CC1)c1ccccc1` (stereo not drawn), the induction was -23.1% (inactive). Regarding `CCOC(=O)c1c(N)nn(C(=O)c2ccccc2)c1-c1ccccc1`, the induction was 69.9% (active).

For `COc1ccc(C2CC(c3cccs3)=Nc3ccccc3S2)cc1OC` (stereo not drawn), the induction was 61.9% (active). Then `COc1cccc(CN2CCC(C(=O)NC(C)(C)C)CC2)c1O`, with -12.3% (inactive); and `CC(C)(C)OC(=O)N1CCC[C@H]1C(=O)c1nc2ccccc2s1`, with 19.4% (inactive). As for `O=C(NCC1CCCO1)C(=O)Nc1cc(Cl)cc(Cl)c1` (stereo not drawn), the figure is -89.4% (inactive); as for `CCOC(=O)C1=C(CN2CCc3ccccc32)NC(=O)NC1c1ccc(Cl)cc1` (stereo not drawn), 68.2% (active); as for `CSc1nc(O)c(C2CCCCC2)c(=O)[nH]1`, -1.22% (inactive). Then `CCOc1ccc(/C=N/NC(=O)C(C)Sc2ccccn2)cc1OCC` (stereo not drawn), with 13.9% (inactive).

`COCCCn1c(SCC(=O)Nc2cc(Cl)ccc2OC)nc2sc3c(c2c1=O)CCC3`: the induction was -5.26% (inactive). Then `CC(C)N(C(=O)CSc1nc(COc2ccccc2)nc2ccccc12)C(C)C`, with 60.5% (active) and 78.3% (active); and `COc1ccc2[nH]cc(CCNC(=O)C3CCN(c4nc5ccccc5n4C)CC3)c2c1`, with -102% (inactive). Then `COc1cccc(NC(=O)C(C#N)Cc2cccnc2)c1` (stereo not drawn), with 2.36% (inactive); and `CCC(c1nnnn1C(C)(C)CC)N(Cc1cccs1)Cc1cc2ccc(C)c(C)c2[nH]c1=O` (stereo not drawn), with 48.5% (inactive).

As for `NC(=O)Cn1c(=O)oc2ccccc21`, the induction was 8.45% (inactive). For the compound `O=C(Nc1ccccc1N1CCN(c2ccccc2)CC1)c1cccc(F)c1`, the induction was 48.5% (inactive). Then `COc1cccc(-c2cnc(OC(C)(C)C)nc2OC(C)(C)C)c1`, with 62% (active). Then `CN(C)c1ccc(/C=N/N(Cc2ccccc2)c2ccccc2)cc1`, with 23.9% (inactive). As for `O=c1c2ccccc2c(-c2ccc(F)cc2)nn1-c1ccc(C(F)(F)F)cc1`, the figure is 47% (inactive). For the compound `C=C(C)CC(Nc1ccc(C)cc1)c1ccco1` (stereo not drawn), the induction was 61.3% (active). As for `COC(=O)C1=C(C)N(C)C(=S)NC1c1ccccc1` (stereo not drawn), the figure is -3.11% (inactive); as for `COc1cccc(/C(O)=C2/C(=O)C(=O)NC2c2cccs2)c1` (stereo not drawn), 4.28% (inactive); as for `Cc1oc2c(c1CC(=O)NCc1noc(-c3ccccc3)n1)C(=O)CC(C)(C)C2`, -16.5% (inactive). For the compound `Cc1cc(CN2CCc3c(nc(N4CCCC4)[nH]c3=O)C2)c(C)n1-c1cccnc1`, the induction is -32.9% (inactive). As for `O=C(Nc1ccccc1N1CCCCC1)c1ccc2nccnc2c1`, the figure is 87.1% (active); as for `CC(C)(C)c1nn(-c2ccc(F)cc2)c2[nH]c(=O)c(CNCCc3ccncc3)cc12`, -25.4% (inactive).

For `CCn1c2cc(C)sc2c2cnn(CC(=O)Nc3ccc(F)cc3)c(=O)c21`, the induction is -32.1% (inactive). Then `O=C(NCCO)C(=O)NCC1COc2ccccc2O1` (stereo not drawn), with -12.4% (inactive); and `O=c1[nH]c(CSc2ncc(-c3ccc(F)cc3)n2Cc2ccco2)nc2ccccc12`, with 46.2% (inactive) and 68.4% (active). Then `CC1(C(=O)N(CC(=O)NCc2ccc(F)cc2)C2CCCC2)CC(=O)N=C2C=CC=CN21` (stereo not drawn), with -9.59% (inactive); and `O=C(CN1CCCCCC1)N1c2ccccc2Sc2ccc(C(F)(F)F)cc21`, with 41.5% (inactive); and `Cc1ccc(C2(O)CCN(Cc3cccc(OCc4ccccn4)c3)CC2)cc1`, with -1.87% (inactive).

For `CC1CCCCN1CC(=O)NCc1ccc2c(c1)OCO2` (stereo not drawn), the induction was 8.14% (inactive). As for `Cc1ccc(Cn2c3ccccc3n3c(SCC(=O)N4CCc5ccccc54)nnc23)cc1`, the figure is -8.29% (inactive); as for `COC(=O)CSc1nnc(-c2ccc3[nH]c(C)c(C)c3c2)o1`, -58.2% (inactive); as for `O=[N+]([O-])c1ccc(Sc2nc3c(c(C(F)(F)F)n2)CCCC3)nc1`, 34.3% (inactive). Then `CN(C(=O)C1CCCCC1)c1nc(-c2ccc(Cl)cc2)cs1`, with -0.87% (inactive); and `Cc1cc(C)nc(Nc2cc([N+](=O)[O-])ccc2C)n1`, with -8.66% (inactive).

Consider `Cc1ccc(CC(=O)NCc2ccco2)cc1`, for which the induction is 8.03% (inactive). As for `Cc1cc(C#N)c(SCC(N)=O)nc1-c1ccc(F)cc1`, the figure is 65.8% (active); as for `CCc1nn(CC(=O)NCc2cccnc2)c(=O)c2cc3ccsc3n12`, 1.61% (inactive); as for `CCOc1ccc(/C=N/NC(N)=S)cc1`, -0.15% (inactive). Turning to `CC1(C)CCCC2(C)C3C1[C@@H](O)C2(C)C[C@H]3O` (stereo partly drawn), the induction is 15.3% (inactive).

On to `COc1ccc2nc(C)cc(SCC(=O)Nc3ccccc3Br)c2c1`, for which the induction was -51.4% (inactive).

Take `NC(=O)COc1ccc(NC(=O)c2ccccc2-c2ccccc2)cc1`: the induction is -20.6% (inactive). As for `CC1(C)C2CCC1(C)C(OC(=O)c1ccc(O)cc1)C2` (stereo not drawn), the induction is 67.5% (active). Then `CCc1cc(N2C3CCC2CC(O)(c2ccco2)C3)n2nc3nc(C)cc(C)c3c2n1` (stereo not drawn), with 13.8% (inactive); and `CCOC(=O)C1=C(CN2CCCCCC2)NC(=O)NC1c1cccc([N+](=O)[O-])c1` (stereo not drawn), with -9.45% (inactive). Then `CCCOc1ccc(C2C(C(=O)Nc3ccccc3OC)=C(C)Nc3ncnn32)cc1` (stereo not drawn), with 2.41% (inactive); and `Cc1nn(C(C)C)c(C)c1CN(C)CCOc1ccccc1`, with -30.9% (inactive). Regarding `CC(=O)Nc1ccc(NC(=O)CN2CCCC(C)C2)c(Cl)c1` (stereo not drawn), the induction was -9.9% (inactive). For the compound `CCOc1ccc(-c2nnc(-c3ccco3)o2)cc1`, the induction is -1.22% (inactive). Then `CCCCOc1ccc(-c2nnc(-c3ccco3)o2)cc1`, with 66.9% (active). Then `COc1ccc(CSc2nc(N3CCOCC3)c3c(c2C#N)CC(C)(C)OC3)cc1`, with 37.4% (inactive); and `CC1CCN(c2nc3c(c(=O)[nH]2)CCN(Cc2c(O)ccc4ccccc24)C3)CC1`, with -22.9% (inactive); and `O=C(NCc1nc(-c2cccnc2)n[nH]1)C(c1ccccc1)C1CCCCC1` (stereo not drawn), with 24.6% (inactive). As for `O=C(Cn1nc(-c2cccnc2)oc1=O)N1CCCC1`, the figure is -282% (inactive); as for `CCNC(=O)c1c(O)c2cccc3c2n(c1=O)CC3`, 60.8% (active). For the compound `CNc1ncnc2c1ncn2[C@@H]1O[C@H](CO)[C@H](O)C1O` (stereo partly drawn), the induction was 15.2% (inactive).

Consider `COC(=O)CSc1nc2c(c(C3CC=CCC3)c1C#N)CCC2` (stereo not drawn), for which the induction was 68.1% (active).

`CCOc1ccc(/C=N/NC(=O)CSc2ccccn2)cc1O`: the induction is 65.8% (active). Then `CCn1c(=O)oc2cc(S(=O)(=O)N3CCCN(C(C)=O)CC3)ccc21`, with -12.2% (inactive). Then `COc1ccc(NCc2nnc(SCC(=O)Nc3ccccc3OC)n2C)cc1`, with -42.3% (inactive); and `CC(C)(C)C(=O)c1cn(CC(=O)N2CCCCC2)c2ccccc12`, with -9.2% (inactive). As for `COc1cc(C2NC(=O)NC(C)=C2C(=O)Nc2cc(Cl)ccc2C)cc(OC)c1OC` (stereo not drawn), the induction is -22.7% (inactive). Then `Cc1ccc2cc(C(c3nnnn3C3CCCC3)N3CCC(C)CC3)c(=O)[nH]c2c1C` (stereo not drawn), with -2.6% (inactive); and `CSc1nc2ccccc2c(=O)n1Cc1ccc(F)cc1`, with 80.8% (active). As for `c1cncc(-c2nnc3n2C2(CCCCC2)Cc2ccccc2-3)c1`, the figure is 16.9% (inactive). As for `CCCc1nc(SCC(=O)Nc2ccc(S(=O)(=O)N(C)C)cc2)c2ccccc2n1`, the figure is 0.33% (inactive).
